Where “and” joins values, the source holds several entries; their conditions need not be identical. Identical values can stand only once. The whole screen tested about 5,500 compounds, of which about 2,000 (36%) were called active. About 18% were inconclusive and are not listed. Rule as the data show it: active = normalized growth mostly below about 0.91 (no sharp cut-off); inconclusive = no clear call, values can overlap the other calls; inactive = mostly above about 0.92. The list shows a part of the results.
Test: chemical genetic growth profiling, strain panel (AID 1159580);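 also: tested at 20 µM; growth read once vehicle control cultures reached saturation at 30 °C; 1 = growth at the plate median or of vehicle wells; lower values mean less growth of the strain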
Conditions: S. cerevisiae deletion strains, growth OD

Measured: normalized growth

Oc1ccc(Cl)cc1
inactive: locus YAL013W, strain DEP1, active compounds read low 0.992 | locus YAL021C, strain ccr4, active compounds read low 1.01 | locus YAL026C, strain drs2, active compounds read low 1.03 | locus YAL030W, strain snc1, active compounds read low 1.01 | locus YBL061C, strain skt5, active compounds read low 1.01 | locus YBR009C, strain hhf1, active compounds read low 1.01 | locus YBR021W, strain FUR4, active compounds read low 0.971 | locus YBR023C, strain chs3, active compounds read low 1.01 | locus YBR171W, strain sec66, active compounds read low 1.02 | locus YBR229C, strain ROT2, active compounds read low 0.986 | locus YBR231C, strain swc5, active compounds read low 1 | locus YBR279W, strain paf1, active compounds read low 1.01 | locus YCL011C, strain gbp2, active compounds read low 1.01 | locus YCL016C, strain dcc1, active compounds read low 1.02 | locus YCL029C, strain bik1, active compounds read low 0.976 | locus YCL061C, strain MRC1, active compounds read low 1.02 | locus YCL069W, strain vba3, active compounds read low 1.01 | locus YCR088W, strain abp1, active compounds read low 1.01 | locus YDL005C, strain med2, active compounds read low 1.01 | locus YDL035C, strain GPR1, active compounds read low 0.987 | locus YDL040C, strain nat1, active compounds read low 1.01 | locus YDL074C, strain BRE1, active compounds read low 1.01 | locus YDL101C, strain DUN1, active compounds read low 0.985 | locus YDL134C, strain PPH21, active compounds read low 0.975 | locus YDL185W, strain tfp1, active compounds read low 0.98 | locus YDL192W, strain arf1, active compounds read low 0.977 | locus YDR001C, strain nth1, active compounds read low 1.01 | locus YDR069C, strain doa4, active compounds read low 0.992 | locus YDR101C, strain arx1, active compounds read low 0.973 | locus YDR137W, strain rgp1, active compounds read low 1.04 | locus YDR159W, strain sac3, active compounds read low 0.981 | locus YDR162C, strain NBP2, active compounds read low 0.995 | locus YDR195W, strain ref2 1.02 | locus YDR297W, strain sur2, active compounds read low 1.01 | locus YDR318W, strain mcm21, active compounds read low 0.977 | locus YDR334W, strain swr1, active compounds read low 1.01 | locus YDR335W, strain msn5, active compounds read low 1 | locus YDR388W, active compounds read low 0.962 | locus YDR392W, strain spt3, active compounds read low 0.956 | locus YDR502C, strain sam2, active compounds read low 0.979 | locus YEL003W, strain gim4, active compounds read low 1.01 | locus YEL037C, strain rad23, active compounds read low 1.01 | locus YEL061C, strain CIN8 (second series), active compounds read low 1.01 | locus YEL061C, strain CIN8, active compounds read low 0.993 | locus YER015W, strain faa2, active compounds read low 1.01 | locus YER016W, strain bim1, active compounds read low 0.997 | locus YER110C, active compounds read low 0.973 | locus YER111C, strain swi4, active compounds read low 1.01 | locus YER155C, strain BEM2 (second series), active compounds read low 1.02 | locus YER155C, strain BEM2, active compounds read low 0.987 | locus YER167W, strain BCK2, active compounds read low 0.984 | locus YFR010W, strain ubp6, active compounds read low 1 | locus YGL078C, strain dbp3, active compounds read low 0.978 | locus YGL086W, strain mad1, active compounds read low 1 | locus YGL167C, strain pmr1, active compounds read low 1 | locus YGL173C, strain kem1, active compounds read low 1 | locus YGL227W, strain vid30, active compounds read low 1.01 | locus YGL240W, strain doc1, active compounds read low 1 | locus YGL248W, strain PDE1, active compounds read low 0.991 | locus YGL253W, strain hxk2, active compounds read low 1.02 | locus YGR135W, strain pre9, active compounds read low 0.978 | locus YGR229C, strain SMI1, active compounds read low 0.996 | locus YGR252W, strain gcn5, active compounds read low 1.05 | locus YHR013C, strain ard1, active compounds read low 1.03 | locus YHR027C, strain rpn1, active compounds read low 1.01 | locus YHR030C, strain SLT2, active compounds read low 0.99 and 0.965 | locus YHR079C, strain IRE1 (second series), active compounds read low 0.966 | locus YHR079C, strain IRE1, active compounds read low 0.966 | locus YHR094C, strain hxt1, active compounds read low 0.974 | locus YHR129C, strain ARP1, active compounds read low 0.998 | locus YHR142W, strain chs7, active compounds read low 1.02 | locus YHR200W, strain rpn10, active compounds read low 0.98 | locus YIL066C, strain RNR3, active compounds read low 0.992 | locus YIL073C, strain SPO22, active compounds read low 0.942 | locus YIL125W, strain kgd1, active compounds read low 0.975 | locus YIR030C, strain dcg1, active compounds read low 0.98 | locus YJL092W, strain hpr5, active compounds read low 1.02 | locus YJL095W, strain BCK1 (second series), active compounds read low 1.01 | locus YJL095W, strain BCK1, active compounds read low 1.01 and 0.962 | locus YJL115W, strain asf1, active compounds read low 1.02 | locus YJL129C, strain trk1, active compounds read low 0.99 | locus YJL134W, strain LCB3, active compounds read low 0.991 | locus YJL154C, strain vps35, active compounds read low 1.01 | locus YJL164C, strain tpk1, active compounds read low 1 | locus YJL166W, strain qcr8, active compounds read low 1.02 | locus YJL168C, strain set2, active compounds read low 0.978 | locus YJL187C, strain SWE1 (second series), active compounds read low 0.986 | locus YJL187C, strain SWE1, active compounds read low 1.02 | locus YJR043C, strain POL32, active compounds read low 1 | locus YJR066W, strain TOR1, active compounds read low 0.934
